From PubChem BioAssay AID1159580 (chemical genetic matrix, 2015)
Out of some 5,500 compounds screened, about 2,000 (36%) were called active. Roughly 18% stayed inconclusive and do not appear here. Cut-off read from the data, not from the text of the source: active = normalized growth mostly below about 0.91 (no sharp cut-off); inconclusive = no clear call, values can overlap the other calls; inactive = mostly above about 0.92. This is one part of the list.

Assay: chemical genetic growth profiling, strain panel (AID 1159580);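 note: tested at 20 µM; growth read once vehicle control cultures reached saturation at 30 °C; 1 = growth at the plate median or of vehicle wells; lower values mean less growth of the strain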
Conditions: S. cerevisiae deletion strains, growth OD

Measured: normalized growth

CC(=O)Nc1cc([N+](=O)[O-])ccc1-n1cc(C)c(C(F)(F)F)n1
inactive: locus YAL013W, strain DEP1, active compounds read low 0.966 | locus YBR229C, strain ROT2, active compounds read low 0.985 | locus YCL061C, strain MRC1, active compounds read low 0.978 | locus YDL101C, strain DUN1, active compounds read low 0.986 | locus YDR150W, strain NUM1, active compounds read low 0.947 | locus YEL061C, strain CIN8, active compounds read low 0.998 | locus YGR078C, strain PAC10, active compounds read low 0.996 | locus YHR030C, strain SLT2, active compounds read low 0.871 | locus YHR087W, strain rtc3, active compounds read low 0.982 | locus YJR043C, strain POL32, active compounds read low 1 | locus YJR075W, strain HOC1, active compounds read low 0.973 | locus YKL190W, strain CNB1, active compounds read low 0.992 | locus YLR039C, strain RIC1, active compounds read low 0.935 | locus YLR058C, strain SHM2 (second series), active compounds read low 0.988 | locus YLR085C, strain ARP6, active compounds read low 0.94 | locus YLR262C, strain YPT6, active compounds read low 0.928 | locus YML094W, strain GIM5, active compounds read low 0.963 | locus YMR219W, strain ESC1, active compounds read low 0.988 | locus YMR263W, strain SAP30, active compounds read low 0.917 | locus YNL153C, strain GIM3, active compounds read low 0.985 | locus YNL298W, strain CLA4 (second series), active compounds read low 0.962 | locus YNL322C, strain KRE1, active compounds read low 0.981 | locus YNR030W, strain Alg12, active compounds read low 0.962 | locus YPL055C, strain LGE1, active compounds read low 0.931 | locus YPL241C, strain CIN2, active compounds read low 1.03 | locus YPR135W, strain CTF4, active compounds read low 0.905
